# Experimental data as given in PubChem BioAssay (Tox21).
# Unmarked numbers belong to inactive results. Results filed as inconclusive are left out. Entries that show only a call come without a potency. Activity calls are given as the source filed them. Unless noted, calls come from the whole dose curve.
# How the values were obtained:
# [1] = Nuclear factor erythroid 2-related factor 2/antioxidant responsive element (Nrf2/ARE) small molecule agonists: qHTS cell viability counter screen in human keratinocytes (AID 1919968; active = well fitted curve in the direction sought with a large enough effect in the repeat runs; an effect the other way counts as inactive or inconclusive; note: nearly all actives have a fitted effect of over 55% in size)
# Procedure, shortened: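 KeratinoSens cells (HaCaT keratinocytes stably carrying an ARE-luciferase reporter) were seeded at 1,500 cells/well and rested 5 h at 37 C/5% CO2. They were then exposed to compounds in DMSO for 23 h. Viability was read by CellTiter-Fluor fluorescence after 1 h.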
# [2] = Nuclear factor erythroid 2-related factor 2/antioxidant responsive element (Nrf2/ARE) small molecule agonists: luciferase reporter gene qHTS assay in human keratinocytes (AID 1919969); note: nearly all actives have a fitted effect of over 35% in size; note: potency is the fitted concentration of half-maximal effect
# [3] = biological target: Gonadotropin-releasing hormone receptor (Homo sapiens) (UniProt P30968); assay: Human gonadotropin-releasing hormone receptor (GnRHR) small molecule agonists, calcium flux assay in GnRHR-HEK293 cells (AID 1920063); note: nearly all actives have a fitted effect of over 35% in size
# Procedure, shortened: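 HEK293 cells stably expressing human GnRHR were plated 18 h at 37 °C, loaded with calcium dye 1 h at 37 °C, then given compound in agonist mode; fluorescence (Ex/Em 480/540) read kinetically for 3 min at 1 s intervals.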
# [4] = biological target: KiSS-1 receptor (Homo sapiens) (UniProt Q969F8); assay: Human kisspeptin (KISS1R) small molecule agonists, calcium flux assay in KISS1R-HEK293 cells (AID 1920064; active = well fitted curve in the direction sought with a large enough effect in the repeat runs; an effect the other way counts as inactive or inconclusive)
# Procedure, shortened: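 HEK293 cells stably expressing human KISS1R were plated 18 h at 37 °C, loaded with calcium dye for 1 h at 37 °C, then given compound by pin tool. Fluorescence (Ex/Em 480/540) was read kinetically for 3 min.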
# [5] = G protein-coupled receptor (GPCR) small molecule agonists, calcium flux assay: HEK293 wild type cell line counter screen (AID 1920065)
# Procedure, shortened: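 Cells were plated and cultured 18 h at 37 C/5% CO2, then loaded with calcium dye for 1 h at 37 C. Compounds in DMSO were pin-transferred in agonist mode, and fluorescence (Ex/Em 480/540) was read kinetically for 3 min at 1 s intervals.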
# [6] = p53 small molecule agonists, cell-based qHTS assay with human liver microsomes: qHTS cell viability counter screen (AID 1963579); note: nearly all actives have a fitted effect of over 45% in size
# Procedure, shortened: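 p53RE-bla cells, 4,000/well, dosed 5 hours after plating, with human liver microsomes (0.5 mg/mL final) plus NADPH (0.5 mg/mL final), 16 hours at 37 C. Viability read as CellTiter-Glo luminescence after 30 min at room temperature.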
# [7] = p53 small molecule agonists, cell-based qHTS assay with rat liver microsomes: qHTS cell viability counter screen (AID 1963580); note: nearly all actives have a fitted effect of over 45% in size
# Procedure, shortened: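 p53RE-bla HCT-116 cells (4,000/well) rested 5 h at 37 C, then given Tox21 compounds in DMSO with rat liver microsomes (0.5 mg/mL final) plus NADPH (0.5 mg/mL final) for 16 h at 37 C. Viability read by CellTiter-Glo luminescence after 30 min at room temperature.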
# [8] = p53 small molecule agonists, cell-based qHTS assay: qHTS cell viability counter screen (AID 1963581); note: nearly all actives have a fitted effect of over 45% in size
# Procedure, shortened: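 p53RE-bla HCT-116 cells were exposed to compounds for 16 h at 37 C; after the beta-lactamase FRET read in the same wells, CellTiter-Glo was added and luminescence (intracellular ATP) read after 30 min at room temperature.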
# [9] = biological target: 5-hydroxytryptamine receptor 2A (Homo sapiens) (UniProt P28223); assay: 5-hydroxytryptamine receptor 2A (HTR2A) small molecule antagonists, cell-based qHTS assay (AID 1963586); note: nearly all actives have a fitted effect of over 45% in size
# Procedure, shortened: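 Antagonist-mode intracellular calcium assay: DOI (4 nM) added after 5 min compound pre-incubation at room temperature to dye-loaded HTR2A-CHO cells. Fluorescence followed for 3 min, sampled every second.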
# [10] = biological target: Muscarinic acetylcholine receptor M1 (Homo sapiens) (UniProt P11229); assay: Cholinergic receptor muscarinic 1 (CHRM1) small molecule antagonists, cell-based qHTS assay (AID 1963588); note: nearly all actives have a fitted effect of over 40% in size
# Procedure, shortened: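 CHRM1-CHO calcium-flux assay, antagonist mode. Cells were seeded 18 h, dye-loaded 1 h at 37 C and given compound for 5 min at RT, then acetylcholine was added at 50nM. FDSS fluorescence was read 3 min; 15 concentrations, three runs.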
# [11] = biological target: Muscarinic acetylcholine receptor M1 (Homo sapiens) (UniProt P11229); assay: Cholinergic receptor muscarinic 1 (CHRM1) small molecule agonists, cell-based qHTS assay (AID 1963589); note: nearly all actives have a fitted effect of over 35% in size
# Procedure, shortened: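 CHO cells stably expressing human CHRM1, seeded 18 h at 37 C/5% CO2, dye-loaded 1 h at 37 C, then given compound in agonist mode; intracellular calcium fluorescence read kinetically at 1 s intervals. Fifteen concentrations, three independent runs.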
# [12] = cAMP Responsive Elements (CRE) small molecule agonists, cell-based qHTS assay (AID 1963590)
# Procedure, shortened: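 CRE-bla HEK 293T cells in DMEM with 10% dialyzed FBS, NEAA, pyruvate and 25 mM HEPES were plated 18 h at 37 C/5% CO2, then exposed to compounds in DMSO for 3 h before LiveBLAzer B/G FRET substrate addition.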
# [13] = biological target: Beta-2 adrenergic receptor (Homo sapiens) (UniProt P07550); assay: Adrenergic beta2 receptor (ADRB2) small molecule antagonists, cell-based qHTS assay (AID 1963592); note: series mostly up to about 92 µM; nearly all actives have a fitted effect of over 50% in size
# Procedure, shortened: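 Cells (CHO, stable ADRB2 overexpression) incubated 18-20hr at 37C; compounds added from DMSO; agonist mix (1nM isoproterenol, 100uM IBMX, 25uM Ro-20-1724) added; 0.5hr RT; d2-cAMP and anti-cAMP-cryptate added; 1hr RT; 665/615 nm read.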
# [14] = biological target: Beta-2 adrenergic receptor (Homo sapiens) (UniProt P07550); assay: Adrenergic beta2 receptor (ADRB2) small molecule agonists, cell-based qHTS assay (AID 1963593);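 note: CHO cells stably overexpressing human ADRB2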
# Procedure, shortened: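 CHO cells stably over-expressing ADRB2 were plated overnight at 37C, then dosed with compounds plus a stimulation mix containing 100uM IBMX and 25uM Ro-20-1724 for 0.5hr at room temperature. cAMP was measured by HTRF competition, 1hr.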
# [15] = biological target: D(2) dopamine receptor (Homo sapiens) (UniProt P14416); assay: Dopamine D2 receptor (DRD2) small molecule agonists, cell-based qHTS assay (AID 1963594); note: nearly all actives have a fitted effect of over 35% in size
# Procedure, shortened: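 HEK293 cells stably expressing DRD2 were cultured 24 h at 37 C, then given Ro20-1724 (0.1 mM final) and compounds for 10 min at room temperature. NKH477 (200nM) was then added for 30 min. cAMP was read by HTRF.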
# [16] = biological target: D(2) dopamine receptor (Homo sapiens) (UniProt P14416); assay: Dopamine D2 receptor (DRD2) small molecule antagonists, cell-based qHTS assay (AID 1963595; active = well fitted inhibition curve with a large enough effect in the signal ratio in the repeat runs, with a control signal flat; the % refers to the signal ratio)
# Procedure, shortened: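 Stable D2 receptor HEK293 line, 24 h after seeding. Compound preincubated 10 min, then quinpirole (12 nM) with forskolin analogue NKH477 (200 nM), 30 min, room temperature. Detection by time-resolved FRET of cAMP.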
# [17] = biological target: 5-hydroxytryptamine receptor 2A (Homo sapiens) (UniProt P28223); assay: 5-hydroxytryptamine receptor 2A (HTR2A) small molecule agonists, cell-based qHTS assay (AID 1963587); note: nearly all actives have a fitted effect of over 30% in size
# Procedure, shortened: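 HTR2A-CHO cells, plated 18 h at 37 C/5% CO2, dye-loaded 1 h at 37 C; compounds in DMSO added by pin tool (agonist mode). Intracellular calcium flux read as kinetic fluorescence on FDSS over 2 min at 1 s intervals.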
# [18] = cAMP Responsive Elements (CRE) small molecule antagonists, cell-based qHTS assay (AID 1963591; active = well fitted inhibition curve with a large enough effect in the signal ratio in the repeat runs, not every such curve was filed as active; the % refers to the signal ratio)
# Procedure, shortened: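 CRE-bla HEK293T cells were plated 18 h at 37 °C/5% CO2, pinned with compound in DMSO, then stimulated with NKH477 at 0.25 uM final for 3 h. LiveBLAzer B/G FRET substrate was added and plates incubated 2 h at room temperature.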
# Sequence of Gonadotropin-releasing hormone receptor (Homo sapiens) (P30968 whole entry, looked up): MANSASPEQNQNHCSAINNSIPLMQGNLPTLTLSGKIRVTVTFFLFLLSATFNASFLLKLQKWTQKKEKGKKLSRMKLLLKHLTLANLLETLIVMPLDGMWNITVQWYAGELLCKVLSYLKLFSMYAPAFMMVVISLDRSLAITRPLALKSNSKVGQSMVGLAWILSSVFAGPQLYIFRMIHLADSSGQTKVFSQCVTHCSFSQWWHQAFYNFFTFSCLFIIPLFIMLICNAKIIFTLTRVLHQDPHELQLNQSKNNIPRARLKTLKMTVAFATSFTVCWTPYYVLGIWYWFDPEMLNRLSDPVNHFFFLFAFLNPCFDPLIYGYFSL
# Sequence of KiSS-1 receptor (Homo sapiens) (Q969F8 whole entry, looked up): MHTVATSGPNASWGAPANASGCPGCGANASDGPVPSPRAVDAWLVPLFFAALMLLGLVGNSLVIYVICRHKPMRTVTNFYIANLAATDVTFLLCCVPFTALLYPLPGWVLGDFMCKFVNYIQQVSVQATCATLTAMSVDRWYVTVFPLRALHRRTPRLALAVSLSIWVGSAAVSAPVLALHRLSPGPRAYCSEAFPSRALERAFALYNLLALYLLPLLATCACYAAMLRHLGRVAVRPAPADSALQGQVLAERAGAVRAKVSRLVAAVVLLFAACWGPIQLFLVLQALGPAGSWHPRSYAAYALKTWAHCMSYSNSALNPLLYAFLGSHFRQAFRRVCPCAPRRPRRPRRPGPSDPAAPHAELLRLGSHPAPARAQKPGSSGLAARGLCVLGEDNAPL
# Sequence of Beta-2 adrenergic receptor (Homo sapiens) (P07550 whole entry, looked up): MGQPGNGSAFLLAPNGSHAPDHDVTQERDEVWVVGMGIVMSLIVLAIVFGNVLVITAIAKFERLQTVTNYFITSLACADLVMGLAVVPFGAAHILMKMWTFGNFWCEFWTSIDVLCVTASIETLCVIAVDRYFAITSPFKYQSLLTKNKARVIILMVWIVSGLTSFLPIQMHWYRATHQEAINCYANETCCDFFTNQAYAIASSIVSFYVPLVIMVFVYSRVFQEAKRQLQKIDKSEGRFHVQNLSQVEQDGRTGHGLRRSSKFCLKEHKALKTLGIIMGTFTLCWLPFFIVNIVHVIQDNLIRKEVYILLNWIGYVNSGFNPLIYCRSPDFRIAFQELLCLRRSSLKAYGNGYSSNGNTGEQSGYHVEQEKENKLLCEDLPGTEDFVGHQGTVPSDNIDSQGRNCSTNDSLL
# Sequence of D(2) dopamine receptor (Homo sapiens) (P14416 whole entry, looked up): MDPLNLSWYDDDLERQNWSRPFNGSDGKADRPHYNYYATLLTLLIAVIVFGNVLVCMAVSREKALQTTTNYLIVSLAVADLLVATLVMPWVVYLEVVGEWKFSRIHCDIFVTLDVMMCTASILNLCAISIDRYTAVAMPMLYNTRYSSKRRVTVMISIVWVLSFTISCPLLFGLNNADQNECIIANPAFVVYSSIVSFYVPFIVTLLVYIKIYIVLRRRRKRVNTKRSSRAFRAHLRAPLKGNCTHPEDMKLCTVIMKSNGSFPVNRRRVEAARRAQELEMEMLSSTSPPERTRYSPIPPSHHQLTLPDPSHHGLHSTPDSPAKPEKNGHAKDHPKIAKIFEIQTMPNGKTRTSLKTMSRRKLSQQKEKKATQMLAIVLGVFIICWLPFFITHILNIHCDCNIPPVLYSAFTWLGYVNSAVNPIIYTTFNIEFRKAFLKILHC
# Sequence of 5-hydroxytryptamine receptor 2A (Homo sapiens) (P28223 whole entry, looked up): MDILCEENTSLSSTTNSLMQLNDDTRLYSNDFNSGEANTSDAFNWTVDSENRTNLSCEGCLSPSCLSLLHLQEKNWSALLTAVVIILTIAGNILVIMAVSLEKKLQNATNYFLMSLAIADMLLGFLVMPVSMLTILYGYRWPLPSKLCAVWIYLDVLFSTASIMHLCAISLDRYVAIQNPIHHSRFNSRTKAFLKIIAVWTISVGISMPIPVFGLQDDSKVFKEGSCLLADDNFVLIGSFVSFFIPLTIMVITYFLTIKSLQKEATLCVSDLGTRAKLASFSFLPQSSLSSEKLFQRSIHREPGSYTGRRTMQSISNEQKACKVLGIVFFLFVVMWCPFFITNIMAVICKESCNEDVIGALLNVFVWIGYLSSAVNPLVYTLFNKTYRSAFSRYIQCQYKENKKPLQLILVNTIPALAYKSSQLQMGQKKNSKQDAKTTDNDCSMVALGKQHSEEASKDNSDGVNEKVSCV
# Sequence of Muscarinic acetylcholine receptor M1 (Homo sapiens) (P11229 whole entry, looked up): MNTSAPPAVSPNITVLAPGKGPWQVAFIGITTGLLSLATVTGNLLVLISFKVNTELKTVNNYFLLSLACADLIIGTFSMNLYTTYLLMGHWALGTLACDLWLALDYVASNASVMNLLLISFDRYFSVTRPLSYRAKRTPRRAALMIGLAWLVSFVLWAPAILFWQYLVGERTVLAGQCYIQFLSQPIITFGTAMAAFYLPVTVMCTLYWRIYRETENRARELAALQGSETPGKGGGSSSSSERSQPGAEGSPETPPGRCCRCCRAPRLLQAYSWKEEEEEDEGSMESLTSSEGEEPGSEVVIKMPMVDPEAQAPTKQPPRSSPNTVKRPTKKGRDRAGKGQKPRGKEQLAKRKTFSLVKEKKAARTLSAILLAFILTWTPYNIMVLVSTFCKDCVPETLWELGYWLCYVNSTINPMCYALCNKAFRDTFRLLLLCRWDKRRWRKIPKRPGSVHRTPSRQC
smiles,measurement,setting,value
CC(C)(C)OC(=O)c1ccc(O)cc1,Potency,[1],inactive
same,Potency,[2],61.1 µM (active)
same,Potency,[3],inactive
same,Potency,[4],inactive
same,Potency,[5],inactive
same,Potency,[6],inactive
same,Potency,[7],inactive
same,Potency,[8],inactive
same,Potency,[9],inactive
same,Potency,[10],inactive
same,Potency,[11],inactive
same,Potency,[12],inactive
same,Potency,[13],inactive
same,Potency,[14],inactive
same,Potency,[15],inactive
same,Potency,[16],inactive
CC(CC(=O)Cl)CC(C)(C)C (stereo not drawn),Potency,[1],inactive
same,Potency,[2],inactive
same,Potency,[3],inactive
same,Potency,[4],inactive
same,Potency,[5],inactive
same,Potency,[6],inactive
same,Potency,[7],inactive
same,Potency,[8],inactive
same,Potency,[17],inactive
same,Potency,[10],inactive
same,Potency,[11],inactive
same,Potency,[12],inactive
same,Potency,[18],inactive
same,Potency,[13],inactive
same,Potency,[14],inactive
same,Potency,[15],inactive
CCC(CC)CO,Potency,[1],inactive
same,Potency,[2],inactive
same,Potency,[3],inactive
same,Potency,[4],inactive
same,Potency,[5],inactive
same,Potency,[6],inactive
same,Potency,[7],inactive
same,Potency,[8],inactive
same,Potency,[17],inactive
same,Potency,[10],inactive
same,Potency,[11],inactive
same,Potency,[12],inactive
same,Potency,[18],inactive
same,Potency,[13],inactive
same,Potency,[14],inactive
same,Potency,[15],inactive
same,Potency,[16],inactive
CC(=O)c1ccc([N+](=O)[O-])cc1,Potency,[1],inactive
same,Potency,[2],inactive
same,Potency,[3],inactive
same,Potency,[4],inactive
same,Potency,[5],inactive
same,Potency,[6],inactive
same,Potency,[7],inactive
same,Potency,[8],inactive
same,Potency,[9],inactive
same,Potency,[17],inactive
same,Potency,[12],inactive
same,Potency,[18],inactive
same,Potency,[13],inactive
same,Potency,[14],inactive
same,Potency,[15],inactive
same,Potency,[16],inactive
CC(C)(C)c1ccc(-c2ccc(C(C)(C)C)cc2)cc1,Potency,[1],inactive
same,Potency,[2],inactive
same,Potency,[3],inactive
same,Potency,[4],inactive
same,Potency,[5],inactive
same,Potency,[6],inactive
same,Potency,[7],inactive
same,Potency,[8],inactive
same,Potency,[9],inactive
same,Potency,[10],inactive
same,Potency,[11],inactive
same,Potency,[12],inactive
same,Potency,[18],inactive
same,Potency,[13],inactive
same,Potency,[15],inactive
same,Potency,[16],inactive
Nc1ccc(/C=C/c2ccc(N)cc2S(=O)(=O)O)c(S(=O)(=O)O)c1,"activity change, negative = cytotoxicity",[1],-4.83% [at 0.349 µM]
same,"activity, positive = activation",[2],-0.938% [at 0.349 µM]
same,activity change,[3],"-1.31% [at 0.217 µM, active compounds read high]"
same,activation,[4],-0.667% [at 0.29 µM]
same,activation,[5],-1.11% [at 0.217 µM]
same,"activity change, negative = cytotoxicity",[6],-0.304% [at 0.249 µM]
same,"activity change, negative = cytotoxicity",[7],0.884% [at 0.249 µM]
same,"activity change, negative = cytotoxicity",[8],-1.67% [at 0.249 µM]
same,"activity, negative = inhibition",[9],63.5% [at 0.233 µM]
same,activation,[17],1.96% [at 0.292 µM]
same,activation,[12],-0.633% [at 0.349 µM]
same,"activity change, negative = inhibition",[18],-10.6% [at 0.349 µM]
same,"activity change, negative = inhibition",[13],-6.48% [at 0.349 µM]
same,activation,[14],-7.68% [at 0.349 µM]
same,activation,[15],-13.5% [at 0.349 µM]
same,"activity change, negative = inhibition",[16],6.36% [at 0.348 µM]
CC1CCN(CCCC(=O)c2ccc(F)cc2)CC1,Potency,[1],inactive
same,Potency,[2],inactive
same,Potency,[3],inactive
same,Potency,[4],inactive
same,Potency,[5],inactive
same,Potency,[6],inactive
same,Potency,[7],inactive
same,Potency,[8],inactive
same,Potency,[17],inactive
same,Potency,[10],inactive
same,Potency,[11],inactive
same,Potency,[12],inactive
same,Potency,[18],inactive
same,Potency,[13],inactive
same,Potency,[14],inactive
CCN(CCC#N)c1ccccc1,Potency,[1],inactive
same,Potency,[2],inactive
same,Potency,[3],inactive
same,Potency,[4],inactive
same,Potency,[5],inactive
same,Potency,[6],inactive
same,Potency,[7],inactive
same,Potency,[8],inactive
same,Potency,[9],inactive
same,Potency,[17],inactive
same,Potency,[12],inactive
same,Potency,[18],inactive
same,Potency,[13],inactive
same,Potency,[14],inactive
same,Potency,[15],inactive
same,Potency,[16],inactive
